{"source": "PubChem BioAssay AID1508600", "about": "(Functional Genomics Laboratory (NCATS/FGL), 2020)", "note": "Out of some 53,000 sequences screened, about 3,700 (7%) were called active.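 Rule for the calls: active = gene knockdowns whose robust z-score for IL-1 alpha signal is at least 2 or at most -2, so actives lie on both sides; inactive = the rest.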 The full list was thinned out, with actives kept by preference."}
{"assay": "Components of the Cytosolic LPS Sensing Pathway: Gene Identification via Genome-wide siRNA Screen", "settings": "RAW264.7 macrophages, IL-1a HTRF, actives lie on both sides, screened at 100 nM (by protocol), cells primed 5 h with Pam3CSK4 first", "excerpt": "Non-canonical inflammasome activation by cytosolic LPS is a critical component of the host response to Gram-negative bacterial infection, however we lack a comprehensive understanding of the cellular processes that control this pathway. Here we describe a genome-wide siRNA screen to identify genes regulating the mouse macrophage IL-1 alpha response to cytosolic LPS.\nRAW264.7 cells were maintained in complete DMEM media, comprising DMEM with 4.5 g/L glucose, 10% FBS (Gemini Bio-Products, West Sacramento, CA), 2 mM Glutamine (Lonza) and 20 mM HEPES (Lonza), hereafter complete DMEM.\nThe RNAi screen was conducted in 384-well format using the Ambion Silencer Mouse Genome siRNA Library (#4391425), which consists of three unique, nonoverlapping, nonpooled siRNAs for each of 17,000 gene targets. siRNA reagents ([…]) were stamped into 384-well white flat-bottom microplates (Corning, 3570) using a Velocity11 VPrep liquid handling system (Agilent) integrated into a BioCel robotic platform (Agilent) in columns 1-22, leaving columns 23-24 empty for negative (Ambion, Negative control #1) and positive (mouse Casp4) controls, respectively. The median value of each plate's negative control column was used to normalize sample wells, and the positive control was used to assess transfection efficiency and assay performance.\nLipofectamine RNAiMAX Transfection Reagent ([…]; Invitrogen) was added in […] serum-free, antibiotic-free media to plate wells using a Thermo Scientific Matrix WellMate and Microplate Stacker. Plates were incubated for 45 min at room temperature to allow for the sufficient formation of siRNA-lipid complexes. Cells were seeded at a density of 1x10^4 cells per well in 20 microL media containing 20% (vol/vol) FBS without antibiotics. The final concentration of siRNA in each well was 100 nM. Cells were cultured for 48h at 37 degrees C in 5% CO2 before addition of […] of TLR ligand Pam3CSK4 for 5 hours. The medium was then removed, replaced with […] growth media and cell were transfected with […] of LipidA and TransIT-TKO (Mirus) for 24 hour. At the end of the LipidA treatment, […] of supernatant was transferred to a 384 Greiner Bio-one non-binding low volume plate and […] of IL-1a HTRF reagent (Cisbio, 62MIL1APEH) was added and incubated at room temperature overnight. The plates were read on an EnVision plate reader (PerkinElmer). Cell viability was measured by adding 20ul Cell Titer Glo to the original plate and running a luminescence read on the EnVision. The quantified IL-1a signal for each siRNA gene-targeted well was divided by the median of the negative control wells and multiplied by 100 to achieve a negative control normalized value for each well/siRNA. This normalized value was then used to generate a robust z-score by first taking the log of each value and then by subtracting the median and dividing by the […]."}
{"sequence": "GCCUGCAUUGCAAAUGAAATT against Krtap13-1", "z-score": "-0.257 (inactive)"}
{"sequence": "GGAUUUUUGACUGUGAUUCTT against Pak1ip1", "z-score": "-1.57 (inactive)"}
{"sequence": "GCGAGAAAUUACCACCUUCTT against Klhl8", "z-score": "-0.516 (inactive)"}
{"sequence": "GGACUUUCGAGACAAGCUGTT against Barhl1", "z-score": "-1.21 (inactive)"}
{"sequence": "GCAGUACCGAGCAGCAGAATT against Acad10", "z-score": "-2.41 (active)"}
{"sequence": "GGCGUGAUAGCUGGACUUATT against Eola1", "z-score": "0.439 (inactive)"}
{"sequence": "GGAGCUCAAGAGCUGGGUUTT against Tor2a", "z-score": "-1.1 (inactive)"}
{"sequence": "GGACCCUUAGGAAAUGUGCTT against S100a10", "z-score": "-1.13 (inactive)"}
{"sequence": "GGCUGCUUUACUGAAGUAATT against C2cd6", "z-score": "1.29 (inactive)"}
{"sequence": "CCAUUUCUUUCAGUGGCUGTT against Olfr48", "z-score": "-0.47 (inactive)"}
{"sequence": "GGUCGGGAUUUAAUUUGUATT against Bbs9", "z-score": "0.978 (inactive)"}
{"sequence": "GCUGGAUAUUUCUAAGUAUTT against A26c3", "z-score": "1.9 (inactive)"}
{"sequence": "CUUUAUGGGUCGUGGAGGATT against Hnrnpa3", "z-score": "-1.12 (inactive)"}
{"sequence": "GGAUCUGUACAAGACUUAUTT against Olfr800", "z-score": "-0.011 (inactive)"}
{"sequence": "GCCUGUUCUAGGUGACCUATT against Chd3", "z-score": "0.236 (inactive)"}
{"sequence": "CCGACACAAGAUGCUCAGUTT against Tmem9", "z-score": "-2.3 (active)"}
{"sequence": "GGUAGCCAUAUCUAACAGCTT against Scd1", "z-score": "-2.02 (active)"}
{"sequence": "GGCUAUCUACCAUUAUAUGTT against Ifit2", "z-score": "-0.607 (inactive)"}
{"sequence": "GCUGAACGUGAGAUUGUGCTT against Acta1", "z-score": "1.33 (inactive)"}
{"sequence": "CCAGCUCUCGAUUCCAUCATT against Fem1a", "z-score": "0.615 (inactive)"}
{"sequence": "GGUGGUACUUACUCAAAAUTT against Fgg", "z-score": "1.05 (inactive)"}
{"sequence": "GGACUAUGGUGGGAACUAGTT against Tas2r119", "z-score": "-0.564 (inactive)"}
{"sequence": "GGAAAUCACCAACUUGGCCTT against Pou3f3", "z-score": "-0.0208 (inactive)"}
{"sequence": "GCCAACCCUGAAAACCCUUTT against Gc", "z-score": "-2.54 (active)"}
{"sequence": "GCCCUUUUCAUUCUCCAGATT against Zdhhc25", "z-score": "4.39 (active)"}
{"sequence": "CCUCUGUUUGUGCGCCAUATT against Uqcrfs1", "z-score": "0.402 (inactive)"}
{"sequence": "GGAGAGAGACACAAGCUUGTT against Map7d1", "z-score": "1.07 (inactive)"}
{"sequence": "GGGAAGUCUACAUAAAUCCTT against Gpr176", "z-score": "-0.544 (inactive)"}
{"sequence": "CCAAAUUAUCACCCUGUUCTT against Olfr763", "z-score": "-0.0232 (inactive)"}
{"sequence": "GGCCUACGAGAGGCAAAAATT against Hnf1a", "z-score": "-2.05 (active)"}
{"sequence": "GGGAAGCAAAUCUAUACCCTT against Tnfrsf11a", "z-score": "-0.243 (inactive)"}
{"sequence": "GGCACUUAAGUUUCAUAAGTT against Qars", "z-score": "0.466 (inactive)"}
{"sequence": "GGAACAUUGAAAGGAUUAATT against Smc3", "z-score": "-1.9 (inactive)"}
{"sequence": "GGUCUACAACCAAAUCUGCTT against Clec7a", "z-score": "-0.531 (inactive)"}
{"sequence": "GCAUAGUUGGAACCGUAUUTT against Tdpoz3", "z-score": "2.25 (active)"}
{"sequence": "GGUAUGUCUGCAUAAAUGUTT against Cyp2c38", "z-score": "2.74 (active)"}
{"sequence": "CGACUCCAUGUGGACUUAUTT against Gca", "z-score": "-1.16 (inactive)"}
{"sequence": "GGUCUCAAUCAGAGUUACATT against Zfp324", "z-score": "-0.936 (inactive)"}
{"sequence": "GGUCCACAGAUUCUUCUAATT against Zfa-ps", "z-score": "-0.761 (inactive)"}
{"sequence": "GGUGCUCCACAACACCUAUTT against 2510039O18Rik", "z-score": "2.05 (active)"}
{"sequence": "GGAAGUGCUCUGCUGUACATT against Eml6", "z-score": "0.655 (inactive)"}
{"sequence": "GGACUAGAAGAUCUACACUTT against Olfr67", "z-score": "-0.921 (inactive)"}
{"sequence": "CGCGGAAACUCUCCACUUATT against Psme4", "z-score": "-1.18 (inactive)"}
{"sequence": "GGCGGUUCAAAUGUCCUCATT against Fut2", "z-score": "-2.02 (active)"}
{"sequence": "GGUUUGUAAAGGUUAUGACTT against Nell2", "z-score": "0.0203 (inactive)"}
{"sequence": "CGGCUCUUCAAUAGAGCCUTT against Olfr123", "z-score": "-0.265 (inactive)"}
{"sequence": "GCAAGUGAUGAAUGCUUACTT against Ncln", "z-score": "-2.62 (active)"}
{"sequence": "CCAGCCUUCAAUUGUGGUCTT against Scn1b", "z-score": "0.672 (inactive)"}
{"sequence": "GUUCUCAAGUAUCCCAGGCTT against 1110006O24Rik", "z-score": "-0.661 (inactive)"}
{"sequence": "AAUUGAAGACUGUAAAUACTT against Sst", "z-score": "1.83 (inactive)"}
{"sequence": "GGGUUCUGCAUGUUGAUUCTT against Chm", "z-score": "-0.853 (inactive)"}
{"sequence": "GCCGGACAACUCUAAUCAGTT against Herpud1", "z-score": "3.22 (active)"}
{"sequence": "GGUGGAGCAGAUGAAGAACTT against Hspbp1", "z-score": "0.447 (inactive)"}
{"sequence": "CGGAAGAUGUUAAAACUAUTT against Slc44a3", "z-score": "-1.33 (inactive)"}
